High-throughput results from PubChem.
This excerpt belongs to a sample that is enriched for hits.
GluA2 TARP mod: modulators of AMPA receptor GluA2-stargazin complexes; O88602+P19491; HEK293 GluA2+stargazin, membrane potential dye (FDSS), glutamate EC50; hits were called plate by plate, in both directions; calls only at 30 µM; 40,000 tested, 3.5% active; AID 1259245;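 active = any of four per-well response measures lying three or more SD from its plate-wide compound average, in either direction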
Target sequence (O88602 whole entry, looked up): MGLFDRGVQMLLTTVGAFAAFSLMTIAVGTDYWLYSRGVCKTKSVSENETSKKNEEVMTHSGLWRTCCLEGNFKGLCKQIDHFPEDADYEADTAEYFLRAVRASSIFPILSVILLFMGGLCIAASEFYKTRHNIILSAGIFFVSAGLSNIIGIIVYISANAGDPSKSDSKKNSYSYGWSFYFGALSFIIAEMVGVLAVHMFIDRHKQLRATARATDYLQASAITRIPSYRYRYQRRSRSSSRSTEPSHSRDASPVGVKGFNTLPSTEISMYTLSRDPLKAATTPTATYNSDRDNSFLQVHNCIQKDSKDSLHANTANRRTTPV
Target sequence (P19491 whole entry, looked up): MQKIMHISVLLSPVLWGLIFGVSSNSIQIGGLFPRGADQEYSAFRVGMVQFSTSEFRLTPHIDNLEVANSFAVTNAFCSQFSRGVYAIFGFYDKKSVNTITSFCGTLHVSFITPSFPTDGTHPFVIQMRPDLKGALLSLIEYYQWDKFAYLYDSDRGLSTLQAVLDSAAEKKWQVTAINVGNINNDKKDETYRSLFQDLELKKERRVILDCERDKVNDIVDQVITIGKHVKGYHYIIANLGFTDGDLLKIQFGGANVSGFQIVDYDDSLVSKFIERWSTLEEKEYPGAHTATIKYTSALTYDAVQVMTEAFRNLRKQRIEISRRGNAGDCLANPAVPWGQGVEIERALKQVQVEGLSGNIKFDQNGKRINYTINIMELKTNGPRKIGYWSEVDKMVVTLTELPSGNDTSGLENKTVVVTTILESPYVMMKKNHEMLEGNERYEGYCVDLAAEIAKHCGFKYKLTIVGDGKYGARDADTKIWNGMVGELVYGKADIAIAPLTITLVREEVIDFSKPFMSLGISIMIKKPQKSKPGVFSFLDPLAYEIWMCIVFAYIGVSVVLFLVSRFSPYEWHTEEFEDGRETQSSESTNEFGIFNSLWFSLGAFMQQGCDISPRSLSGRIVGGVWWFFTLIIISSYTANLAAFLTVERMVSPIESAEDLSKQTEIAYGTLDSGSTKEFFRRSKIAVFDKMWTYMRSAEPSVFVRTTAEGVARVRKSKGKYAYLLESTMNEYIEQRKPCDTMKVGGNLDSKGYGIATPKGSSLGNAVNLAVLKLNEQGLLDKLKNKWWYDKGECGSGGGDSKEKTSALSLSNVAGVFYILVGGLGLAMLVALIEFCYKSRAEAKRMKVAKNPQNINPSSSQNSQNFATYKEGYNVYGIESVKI
GIRK2 activator: Activators of human GIRK2-containing channels. 34,000 tested, under 10 active. activation (% efficacy), % for hits at 37.5 µM. P48051. HEK293 GIRK2/NPY4 cells, thallium flux fluorescence;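 active = primary screen hit, no activity in plain HEK293 cells, and in GIRK2-only cells above 5% efficacy rising with concentration; inactive = the rest, including fluorescent compounds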;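 also: efficacy is normalized control-subtracted fluorescence 15 s after thallium addition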
Starred values were filed as active, the others as inactive; i = inactive; . = not tested or not shown; + = active, no number; ! = not active in a repeat; [ ] = dose if it differs, or a comment.

SMILES	GluA2 TARP mod	GIRK2 activator
COc1cn(CC(=O)Nc2cccc(C(F)(F)F)c2)c(CSc2nnnn2C)cc1=O	i	i
CCC(C(=O)NCCOc1ccc2nnc(-c3ccc(OC)cc3)n2n1)c1ccccc1 (stereo not given)	i	i
CC(c1ccccc1)n1c(N2CCCCC2)nc2c1c(=O)n(C)c(=O)n2C (stereo not given)	+	i
Cc1ccc(-c2ccc(N3CCN(C(=O)c4ccccc4F)CC3)nn2)cc1	i	i
N#C/C(=C\N1CCN(Cc2ccc3c(c2)OCO3)CC1)S(=O)(=O)c1ccccc1	i	i
CC(=O)Cc1nsc(NC(=O)c2cc(-c3ccc([N+](=O)[O-])cc3)oc2C)n1	+	i
Cn1cccc1C(CNC(=O)C(=O)NC1CCCC1)N1CCCC1 (stereo not given)	i	i
Cc1ccccc1-c1ccc(SCC(=O)NCc2ccc3c(c2)OCO3)nn1	+	i
CCOc1cn(-c2ccc(F)cc2)nc1C(=O)NCc1c(F)cccc1F	i	i
COCC(C)(O)CNC(=O)c1snnc1C (stereo not given)	i	i
Cc1ccc(N2CCN(C(=O)c3cccc(Cl)c3)CC2)c(C)c1	i	i
O=S(=O)(NCC(O)c1ccc(C(F)(F)F)cc1)c1ccc2c(c1)CCCC2 (stereo not given)	i	i
O=C(Nc1nnc(Cc2cccs2)o1)c1ccccc1	i	i
CCOc1ccccc1C(=O)NC1CC(=O)N(c2cccc(OC)c2)C1 (stereo not given)	i	.
CC1=NN(c2ccccc2)C(=O)C1C(=O)c1ccc(Br)o1 (stereo not given)	+	i
Cc1cc(C)c2sc(NC(=O)/C=C\c3ccccc3)nc2n1	+	i
CN1CCN(c2nc3c(c(=O)[nH]c(=O)n3C)n2CC(=O)c2ccc([N+](=O)[O-])cc2)CC1	+	.
CCOc1cc(C(=O)NCC2COC3(CCCCC3)O2)cc(OCC)c1OCC (stereo not given)	i	i
Cn1c(=O)c2cc(C(=O)NCCC(c3ccccc3)c3ccccc3)sc2n(C)c1=O	i	i
CC(C)(C)NC(=O)N1CCC(CNC(=O)c2cc(-c3ccccc3)on2)CC1	i	i
Cc1nn(C2CCS(=O)(=O)C2)c2nc(-c3ccco3)cc(C(=O)NCCc3ccc(F)cc3)c12 (stereo not given)	+	i
CN1C(=O)Cc2cc(NC(=O)Nc3ccc(Cl)c(Cl)c3)ccc21	i	i
COc1ccc(OCC(=O)Nc2cc(C3CC3)nn2-c2nc(C(C)C)cc(=O)[nH]2)cc1	i	i
O=C(NCCCc1ccccc1)N1CCN(C(=O)c2cnn3ccccc23)CC1	i	i
O=C(NCCCc1ccccc1)NCC1CCN(C2CCCC2)CC1	i	i
SMILES	GluA2 TARP mod	GIRK2 activator
COc1cccc(C(CNC(=O)C(=O)NCc2cccs2)N2CCOCC2)c1 (stereo not given)	i	i
O=C(c1cc2ccccc2o1)N1CCC(CNS(=O)(=O)c2ccc3c(c2)OCCO3)CC1	i	i
COc1ccc(CCS(=O)(=O)NCC2CCN(C3CCCC3)CC2)cc1	+	i
COCC(C)(O)CNC(=O)c1cc(OC)cc(OC)c1 (stereo not given)	i	i
Cc1nnc2ccc(N3CCN(S(=O)(=O)c4ccccc4C(F)(F)F)CC3)nn12	i	i
O=C(Cc1csc(SCC(=O)c2ccc3c(c2)OCO3)n1)NCCC1=CCCCC1	.	i
CCC1(C)CC(CCN(Cc2ccccc2F)C(C)=O)(c2ccccc2)CCO1 (stereo not given)	+	.
CC(O)(CNC(=O)C(=O)Nc1ccc(C(F)(F)F)cc1)C1CC1 (stereo not given)	i	i
CC(=O)CC1(O)C(=O)N(CCOc2ccc(C(C)(C)C)cc2)c2ccccc21 (stereo not given)	+!	i
COCCCn1c(N)c(S(=O)(=O)c2ccc(OC)cc2)c2nc3ccccc3nc21	i	i
CCCNC(=O)CSc1ccnc2c1c(=O)n(C)c(=O)n2C	i	i
COC1CS(=O)(=O)CC1OC (stereo not given)	+	.
CCOc1ccc(NC(=O)CC(NCCCOC(C)C)C(=O)O)c([N+](=O)[O-])c1 (stereo not given)	i	.
Cn1nc(-c2cccc(NC(=O)Nc3ccccc3)c2)ccc1=O	i	i
COc1ccc(S(=O)(=O)N2CCC(C(N)=O)CC2)c(C)c1C	i	.
O=C(Nc1ccccc1Br)c1n[nH]nc1Nc1cccc(Cl)c1	i	i
Cn1cccc1C(CNC(=O)CCc1ccccc1)N1CCc2ccccc2C1 (stereo not given)	i	i
COc1cc(/C=C2\SC(=S)N(c3ccccc3Br)C2=O)ccc1O	+	.
CCOc1ccc(C(=O)NCCS(=O)(=O)N2CCN(c3ncccn3)CC2)cc1	i	i
O=C(COc1ccc(F)cc1)NCCS(=O)(=O)N1CCN(Cc2ccccc2)CC1	i	i
Cc1cccc(Nc2ccc(N3CCN(S(=O)(=O)N(C)C)CC3)nn2)n1	+	i
COc1ccc(Cn2c(C)nc3c(c(=O)c4ccccc4n3C)c2=O)cc1	+	.
CCc1ccc(Oc2cc(N3CCC(C(=O)NCc4ccc(SC)cc4)CC3)ncn2)cc1	i	i
COc1ccc(NC(=O)CSc2nccn(-c3ccc(Cl)cc3)c2=O)cc1OC	i	.
COC(=O)C1=C(CS(=O)(=O)c2ccc(OC)c(OC)c2)NC(=O)NC1c1ccc(O)cc1 (stereo not given)	i	.
SMILES	GluA2 TARP mod	GIRK2 activator
CCOc1ccc2ccccc2c1C(=O)NCC(O)Cc1ccccc1 (stereo not given)	+	i
O=C(c1ccccc1F)N1CCC(Cn2cccn2)CC1	i	i
Cc1cc(NC(=O)c2ccc(S(=O)(=O)N(CC(C)C)CC(C)C)cc2)n(C(C)C)n1	.	i
COc1cc(OC)cc(C(=O)Nc2nnc(-c3ccc(OC)c(OC)c3)o2)c1	+	i
COCCn1c(SCC(=O)c2c(C)[nH]c3ccccc23)nc2cc(C(=O)NC(C)C)ccc2c1=O	+	.
Nc1nc(SCC(=O)Nc2ccccc2)ncc1S(=O)(=O)c1ccc(Cl)s1	+	i
CCn1c(=O)c2c(nc3n(CCCOC)c(C)c(C)n23)n(C)c1=O	i	i
CS(=O)(=O)N1CCC(CNC(=O)NCc2cccs2)CC1	i	i
Cc1cc(C)c(NC(=O)CSc2nccn3nc(-c4ccccc4)cc23)c(C)c1	i	i
CCOc1cc(C(=O)NCc2ccsc2)cc(OCC)c1OCC	i	i
CC1CC(C)CN(Cc2nc3c(c(=O)n(C)c(=O)n3C)n2CC(=O)C(C)(C)C)C1 (stereo not given)	+	i
CC(NC(=O)C(=O)c1c[nH]c2ccccc12)c1ccccc1 (stereo not given)	+	.
C=CCNC(=O)C(=O)NCC(c1cccc2ccccc12)N(C)C (stereo not given)	.	i
CN(C)S(=O)(=O)c1ccc(C(=O)Nc2ccc(OC(F)(F)F)cc2)o1	+	i
CCOC(=O)C1CCCN(C2CC(=O)N(c3cccc(OC)c3)C2=O)C1 (stereo not given)	i	.
COc1ccc(CCS(=O)(=O)NCC2CCN(Cc3ccccc3)CC2)cc1	+	i
Cc1ccc2c(c1)NC(SCc1cccc(F)c1)=NS2(=O)=O	i	i
Cc1csc(C(=O)NCC2CCN(C(=O)c3cc4ccccc4o3)CC2)c1	+	i
CCc1ccc(C(=O)NCC2CCN(S(C)(=O)=O)CC2)cc1	i	i
CCS(=O)(=O)NCC1(c2cccs2)CCOCC1	+	i
CC(=O)c1cccc(NC(=O)CCc2csc(NS(=O)(=O)c3ccccc3)n2)c1	+	i
O=C(CSc1nccn(-c2ccc(F)cc2)c1=O)Nc1ccc(F)cc1	i	.
